Among all 310,000 compounds or so, about 14,000 (4.5%) showed an effect of 50% or more. Effects have a minus sign here. The sample holds strong results, similar compounds and a random draw of the others, so the mix is not that of the screen.
Target: human ether-à-go-go-related gene (hERG) potassium channel (human, UniProt Q12809)
Assay: primary screen, population patch clamp on CHO cells stably expressing hERG; higher = less effect of the substance
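Also: peak tail current of the secondary pulse compared with the same well before compound.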

human ether-à-go-go-related gene (hERG) potassium channel, sequence (Q12809 whole entry, looked up): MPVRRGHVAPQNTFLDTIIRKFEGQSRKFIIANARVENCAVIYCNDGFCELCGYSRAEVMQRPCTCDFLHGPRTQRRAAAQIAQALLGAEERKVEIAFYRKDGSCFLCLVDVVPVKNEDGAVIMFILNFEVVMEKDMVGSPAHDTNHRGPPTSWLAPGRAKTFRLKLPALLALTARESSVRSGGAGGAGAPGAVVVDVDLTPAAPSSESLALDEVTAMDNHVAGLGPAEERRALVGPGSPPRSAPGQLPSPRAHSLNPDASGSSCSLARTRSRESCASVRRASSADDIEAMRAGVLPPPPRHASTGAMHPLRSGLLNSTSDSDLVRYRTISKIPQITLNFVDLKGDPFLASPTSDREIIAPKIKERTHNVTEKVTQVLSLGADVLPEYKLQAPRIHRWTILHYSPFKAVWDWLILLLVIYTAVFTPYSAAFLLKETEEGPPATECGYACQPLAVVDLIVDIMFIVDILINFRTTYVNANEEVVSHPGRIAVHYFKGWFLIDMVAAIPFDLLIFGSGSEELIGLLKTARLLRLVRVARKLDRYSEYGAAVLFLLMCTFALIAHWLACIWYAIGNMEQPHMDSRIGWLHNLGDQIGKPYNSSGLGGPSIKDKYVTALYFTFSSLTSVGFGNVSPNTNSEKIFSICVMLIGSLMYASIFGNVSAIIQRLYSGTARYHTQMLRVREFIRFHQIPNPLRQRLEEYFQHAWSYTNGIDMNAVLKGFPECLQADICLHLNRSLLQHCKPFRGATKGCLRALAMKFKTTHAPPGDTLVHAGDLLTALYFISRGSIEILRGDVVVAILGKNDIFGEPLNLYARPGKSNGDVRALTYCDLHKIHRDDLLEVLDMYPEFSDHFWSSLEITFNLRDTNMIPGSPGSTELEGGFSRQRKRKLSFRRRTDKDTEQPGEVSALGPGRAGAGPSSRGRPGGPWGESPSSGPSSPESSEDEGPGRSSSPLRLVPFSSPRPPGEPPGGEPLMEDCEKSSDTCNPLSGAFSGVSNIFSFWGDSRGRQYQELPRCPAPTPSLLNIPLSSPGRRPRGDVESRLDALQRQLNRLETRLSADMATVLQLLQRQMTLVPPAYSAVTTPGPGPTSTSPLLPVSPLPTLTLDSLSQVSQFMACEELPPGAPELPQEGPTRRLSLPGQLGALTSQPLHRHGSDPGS

Row | Structure (SMILES) | hERG current change (%, negative = inhibition) at 10uM [%]
1 | O=C(COc1ccc(C(=O)NCCc2ccccc2)cc1)Nc1ccccc1 | 7.64
2 | COc1cccc(NC(=O)NCCN2CCCCC2)c1 | -13.7
3 | CCN1CCN(S(=O)(=O)c2ccc(Cl)c(C(=O)N(C)Cc3cccc(OC)c3)c2)CC1 | -11.2
4 | O=C1NC(=Nc2ccccc2)S/C1=C/c1cccnc1 | 15.9
5 | COC(=O)CSc1ncnc2c(C)csc12 | 3.11
6 | CCN1CCCC1Cn1cnc2c([nH]c3cccc(Cl)c32)c1=O (stereo not shown) | -67.2
7 | O=C(O)CCn1c(=O)[nH]c2ccccc2c1=O | 12.4
8 | CN(C)N1C(N)=C(C#N)C(c2cccc(Cl)c2)C2=C1CCCC2=O (stereo not shown) | -26.2
9 | Cc1cc(C)n(CC(=O)NNC(=O)COc2ccc(Cl)cc2Cl)n1 | 3.06
10 | O=C(CN1CCN(S(=O)(=O)c2ccc(Cl)cc2)CC1)Nc1ccc2c(c1)OCCO2 | -5.94
11 | CCOC(=O)c1cnc2c(C(=O)OC)cccc2c1NCCN1CCOCC1 | -70
12 | CCN1CCc2c(sc(NC(=O)Cc3ccccc3)c2C(N)=O)C1.Cl | -20.3
13 | CC(C)CN1CCC(C(=O)NCC2CCCO2)CC1.O=C(O)C(=O)O (stereo not shown) | -3.21
14 | CCCCN(CC)CCNC(=O)Cn1cnc2sc(C)c(S(=O)(=O)N3CCC(C)CC3)c2c1=O | -19.1
15 | Cc1cc(C)nc(NC(=O)Cc2ccc(Cl)cc2)c1 | -5.94
16 | Cc1ccc(S(=O)(=O)NNC(=O)c2cnn(-c3ccccc3)c2-n2cccc2)cc1 | -15
17 | CCN1C(=O)[C@H]2[C@@H](c3ccc(C)cc3)N3C(=O)N(c4ccccc4)C(=O)[C@@]3(CC)[C@H]2C1=O | 3.81
18 | O=C(CCCc1ccccc1)Nc1ccnn1C1CCN(Cc2ccccn2)CC1 | -15.2
19 | O=C(N/N=C/c1cc(Br)c(O)c(Br)c1O)c1ccc2c(c1)OCCO2 | -26.9
20 | O=C(C[n+]1cc(-c2ccc(Cl)c(Cl)c2)n2c1CCC2)c1cccs1.[Br-] | -3.09
21 | CC(C)n1c(=NC(=O)c2ccco2)c(C#N)cc2c(=O)n3ccccc3cc21 | -52.2
22 | CC(=O)c1cccc(NC(=O)c2ccc3c(=O)n4c(nc3c2)CCCCC4)c1 | -75.5

Row | Structure (SMILES) | hERG current change (%, negative = inhibition) at 10uM [%]
23 | Cc1cc(NC(=O)Cn2nnc(-c3ccccc3NC(=O)c3ccccc3F)n2)no1 | 12.5
24 | Cc1c(S(=O)(=O)c2ccccn2)c(N)n(Cc2ccccc2)c1C | 0.158
25 | O=c1[nH]c(Cl)ccc1CN1CCOCC1 | 14.5
26 | COc1ccc(NC(=O)c2oc3ccc(S(=O)(=O)N4CCOCC4)cc3c2C)cc1 | 3.58
27 | C=C(C)COc1ccc(-c2[nH]ncc2-c2ccc(OC)c(OC)c2)c(O)c1 | -0.891
28 | Cc1ccc2cc(/C=N/NC(=O)c3ccccc3[N+](=O)[O-])c(Cl)nc2c1 | -5.33
29 | Cc1onc(-c2ccccc2Cl)c1C(=O)Nc1ccc(OCC(=O)N2CCOCC2)cc1 | -3.95
30 | COc1ccc(S(=O)(=O)N2CCCCCC2)cc1C(=O)N(C)Cc1cccs1 | -40.5
31 | O=C(CSc1ncccn1)NCc1ccccc1Cl | -2.63
32 | COC1=CC=C2[C@H]3Cc4ccc(OC)c5c4[C@@]2(CCN3C)[C@H]1O5.Cl | 10.3
33 | COc1cc(OC)cc(C(=O)Nc2ccc3c(c2)CCCN3C(=O)c2cccs2)c1 | -2.41
34 | CCOc1cc(/C=N/NC(=O)c2ccc(CN3CCOCC3)cc2)ccc1OC | -19.1
35 | Nc1nonc1C(=O)NCCNC(=O)c1ccccc1F | 4.12
36 | CCc1ccc(NC(=O)CSc2nnc(-c3cccs3)n2CC)cc1 | -69.7
37 | O=S(=O)(Nc1nc2c(s1)CCCC2)c1ccc(F)cc1 | -21.1
38 | COc1ccc(/C=N/NC(=O)CCN2CCCCC2c2cccnc2)cc1Cn1cc([N+](=O)[O-])cn1 (stereo not shown) | -30.7
39 | O=C(OC(C(=O)NC1CCCC1)c1ccccc1F)c1ccco1 (stereo not shown) | 5.25
40 | COc1ccc(OCCSc2nc(N)cc(=O)[nH]2)cc1 | -1.77
41 | Cc1ccc(C)c(NC(=S)NNc2ccc(F)cc2F)c1 | 5.57
42 | Cc1ccc2cc3cc(C(=O)NCc4ccco4)oc3nc2c1 | -1.21
43 | COc1ccc(C(=O)N(C)C2CCCN(Cc3ccccc3F)C2)cc1OC (stereo not shown) | 11.1
44 | Cc1nc2sccn2c(=O)c1S(=O)(=O)N1CCN(c2ccc(F)cc2)CC1 | -70.2

Row | Structure (SMILES) | hERG current change (%, negative = inhibition) at 10uM [%]
45 | O=C(Nc1ccccc1)C1=C[C@H](c2coc3ccccc3c2=O)C[C@H](OCCCCO)O1 | -70.3
46 | Nc1c(-c2ccccc2)c(CSc2nc3ccccc3[nH]2)nn1-c1cccc(Cl)c1 | -3.15
47 | CCN(CC(=O)Nc1cccc(S(=O)(=O)N2CCOCC2)c1)Cc1ccccc1 | -4.27
48 | CCCNS(=O)(=O)c1ccc(OCC(=O)N2CCN(Cc3ccc4c(c3)OCO4)CC2)cc1 | -32
49 | O=C(CN1CCCCCCC1)N/N=C/c1ccccc1F | -35.6
50 | CC(C)[C@H](NC(=O)OCc1ccccc1)C(=O)OCC(=O)N1CCN(c2ccc(F)cc2)CC1 | -75.3
51 | Fc1ccccc1C1c2[nH]c3ccccc3c2CCN1Cc1ccoc1 (stereo not shown) | -51.7
52 | CCOC(=O)C1(CCOc2ccccc2)CCN(C(=O)c2cncs2)CC1 | -70.7
53 | O=S(=O)(Nc1ccc2ccccc2c1)c1ccccc1 | 1.5
54 | COc1cc(NC(=O)c2c(F)c(F)c(OC)c(F)c2F)ccc1NC(=O)c1cccs1 | 11.2
55 | CCOc1ccc(-c2noc(-c3cccnc3)n2)cc1OCC | 13.7
56 | Nc1cccc(S(=O)(=O)Nc2ccccc2)c1 | 25.5
57 | CC(=O)c1c(C(C)=O)c(C)n(NC(=O)c2ccncc2)c1C | 8.37
58 | CCOCCCNC(=O)c1cc2c(-c3ccc(Cl)cc3)nn(C)c2s1 | 9.31
59 | COC(=O)C1=C(c2ccc(OC)c(OC)c2)C[C@@H]2CC[C@H]1N2C(=O)NCCO | 15.5
60 | CCOC(=O)C1=NN(C(=O)c2ccccc2)C(O)(c2ccc(C)cc2)C1 (stereo not shown) | -17.2
61 | Cc1nn(Cc2ccccc2)c(C)c1NC(=O)c1cccs1 | 14
62 | Cc1cccc(OCC(=O)N2CCC(N3CCCCCC3)CC2)c1 | -11.2
63 | COc1cc2c(cc1OC)C(C)N(C(=O)Nc1ccc(F)cc1)CC2 (stereo not shown) | 10.6
64 | CCN1CCN(c2c(Cl)cccc2NC(=O)c2ccc(Br)o2)CC1 | -73.6
65 | C=CCNC(=O)c1ccccc1NC(=O)C1COc2ccccc2O1 (stereo not shown) | 4.92
66 | CC(=O)c1cc2ccccc2oc1=O | 2.96

Row | Structure (SMILES) | hERG current change (%, negative = inhibition) at 10uM [%]
67 | CC1CCN(c2ccccc2NC(=O)c2ccc(C#N)cc2F)CC1 | 5.07
68 | COc1cc(CNCCO)cc(Br)c1OCc1ccccc1.Cl | -25.4
69 | Cn1cccc1Cc1nnc(SCC(=O)Nc2nccs2)n1CCc1ccccc1 | -9.58
70 | CN(C(=O)COC(=O)c1ccc(Cl)c(S(=O)(=O)N2CCCCC2)c1)C1(C#N)CCCCC1 | -57.4
71 | CCOC(=O)C(C)Sc1nc2c(c(=O)[nH]c(=O)n2C)n1Cc1ccc(Cl)cc1 (stereo not shown) | -75
72 | CCCC(=O)NNC(=O)Nc1ccccc1 | 19.8
73 | CCOc1cc(C(=O)Nc2ccc3c4c(cccc24)C(=O)N3CC)cc(OCC)c1OCC | -5.15
74 | CCCCNC(=O)C1CCCN1C(=O)Nc1cccc(OC)c1 (stereo not shown) | 14
75 | CC1CN(C2=Nc3cccc4cccc2c34)CC(C)O1 (stereo not shown) | -47.6
76 | CCOC(=O)c1c(C)n(-c2ccccc2)c2ccc(OCCN(C)C)cc12 | -10.6
77 | C=C(C)CN=C1NN=C(c2cc(C)n(-c3ccc(C)cc3)c2C)CS1 | 4.06
78 | CCc1ccccc1NC(=O)c1cc(-c2cccc(O)c2)on1 | 12.7
79 | CC1CN(C(=O)CCC(=O)NCCCN2CCN(Cc3ccccc3)CC2)c2cc(Cl)ccc2O1 (stereo not shown) | -76.1
80 | Cc1ccc(C(C)(C)C)cc1S(=O)(=O)Nc1nc2ccccc2nc1Cl | -33.6
81 | CN1C(=O)C(=Cc2coc3ccccc3c2=O)C(=O)N(C)C1=O | 2.32
82 | CCOC(=O)N1CCN(C(=O)Cn2nc(C)n3nc(-c4ccc(OC)cc4)cc3c2=O)CC1 | 13.4
83 | COCCn1c(SCc2ccc(OC)c(F)c2)nc2ccccc2c1=O | -2.82
84 | COc1ccc(NS(=O)(=O)c2cccc3cccnc23)cc1OC | 24.2
85 | CC1CCN(CC(O)COCCC23CC4CC(CC(C4)C2)C3)CC1.Cl (stereo not shown) | -51.5

From publication PMC4336329 (PLoS ONE, 2015)
